Assay results reported in ChEMBL document CHEMBL4513216, “Probing the Open Global Health Chemical Diversity Library for Multistage-Active Starting Points for Next-Generation Antimalarials” (ACS Infect Dis, 2020).
The campaign covered roughly 69,000 compounds. About 8,600 (12%) showed an effect of 50% or more. The full list was thinned out, with strong results kept by preference.

The molecules below were run on Plasmodium berghei (assay: Screen against P. berghei liver stage (PbLuc), transformed with Luciferase, at 10uM). Conditions: tested at 10 uM.
Type: functional, HepG2

| Compound | INHIBITION [%] |
| --- | --- |
| COCCN1C[C@@H](C)[C@@]2(COCCN(C(=O)Cc3ccccc3)C2)C1 | -8.94 |
| O=C(Cn1nc2c(cc1=O)CCCC2)N[C@@H](C(=O)O)c1ccccc1 | -19 |
| O=C1CCC(=O)N1c1nn(Cc2c(F)cccc2Cl)cc1Cl | 24.8 |
| Cn1cc(C(=O)N[C@@H]2CN(CC3CCOCC3)[C@@H]3CCCO[C@@H]32)cn1 | -14.4 |
| Cc1cc(-c2nn3c(C4CC4)nnc3s2)on1 | -6.47 |
| CCN(Cc1nc(C)no1)C(=O)C1CC(=O)N(Cc2cccnc2)C1 (centres undefined) | 15.6 |
| CN1CCOC[C@H]1c1nc(C(C)(C)C)c[nH]1 | 50.2 |
| CCn1cc(CN2C[C@@H]3CCCN3C[C@@H]2CCSC)c(C)n1 | 46.1 |
| Cc1ccc(-n2cc(C(=O)N3CCCC(n4cccn4)C3)nn2)cc1 (centres undefined) | -2.19 |
| Cc1ncc2c(c1CNC(=O)C1(C)CCCO1)CCNC2 (centres undefined) | 56.3 |
| Cc1cc(C)n(C2CN(CCC(=O)NC3CCCCC3)C2)n1 | 25.6 |
| Cc1noc(C)c1CN1C(=O)[C@@H]2CC[C@H]1CN(C(=O)c1cscn1)C2 | 45 |
| Cc1nn(C)c(N(C)C)c1CNC(C)COc1ccc(F)cc1 (centres undefined) | -59.4 |
| Cc1csc(N2CCN(Cc3cnc4c(c3)c(C)nn4C)CC2)n1 | 24 |
| COCC1c2c(cnn2CC2CC2)CCN1Cc1ccc(OC)cc1 (centres undefined) | 53.1 |
| O=C(CCCNc1ncccn1)N1CCCC(n2cccn2)C1 (centres undefined) | 8.48 |
| CSCC(=O)N1CCCC(c2cc(C)[nH]n2)C1 (centres undefined) | 28 |
| Cc1cc(C)n(-c2cncc(NCCNS(C)(=O)=O)n2)n1 | 29 |
| CC(C)CC(NC(=O)OC(C)(C)C)C(N)=O (centres undefined) | 13.9 |
| CCN(CC)CCCNc1nc(C)nc2c1CCN(C)C2 | 5.185 |
| CCCc1nc(C)cc(N2CCC3(CCC(=O)N(C4CC4)C3)CC2)n1 | -23.5 |
| CN1CC[C@]2(CN(CC3CCOC3)C[C@H]2c2ccccc2)C1=O (some centres undefined) | 57.3 |
| CCOCc1cnc2n1CCN(C(=O)Cc1ccccn1)C2C (centres undefined) | 37.8 |
| COc1cccc(-c2nc(CNCCn3cccn3)cs2)c1 | 31.8 |
| Cn1ncc(NC(=O)Cn2cc(-c3ccc(F)cn3)cn2)n1 | 77.9 |
| Cc1cc(C(=O)N2CCCC(n3cncn3)C2)no1 (centres undefined) | 11.235 |
| CSC1(CNC(=O)NCc2sccc2C)CCOCC1 | 30.4 |

| Compound | INHIBITION [%] |
| --- | --- |
| CS(=O)(=O)Cc1ccc(Cl)c(NCc2noc(C3CC3)n2)c1 | 57.8 |
| CCN1CC2(CC1=O)CN(Cc1cnn(C)c1)CCN(C(C)=O)C2 (centres undefined) | -2.53 |
| CC1(C2CCN(CC(N)=O)CC2)CN(Cc2ccccc2)C(=O)O1 (centres undefined) | 1.5 |
| Cc1cc(C)n(CC2CCCN2C(=O)Cc2c(C)nn(C)c2C)n1 (centres undefined) | -43.5 |
| Cc1cc2c(N3CCC(N(C)Cc4cnn(C)c4)CC3)ncnc2s1 | 75.7 |
| CSCc1ccc(N2CCC(C(O)CC(C)C)CC2)nc1 (centres undefined) | 67.4 |
| CCCn1nnnc1COC(=O)C1COc2ccccc2O1 (centres undefined) | 49 |
| CCN(CC)C(=O)[C@@H]1C[C@H](N)CN1c1nnc(-c2ccccc2)s1 | 56.3 |
| CCc1nn(C)c2[nH]nc(NC(=O)c3cccnc3OCC(C)C)c12 | 47.4 |
| COCCNCc1cc2c(C)cc(C)cc2n2c(=O)n(C)nc12 | 48.6 |
| COC(=O)C1CCN(C(=O)Cn2ccc(-c3ccccc3)n2)CC1 | -35 |
| O=C(c1cnccn1)N1CCn2cnc(COCC3CC3)c2C1 | 60.1 |
| CNCC(=O)N1CCCCC1c1nccc(C)n1 (centres undefined) | 18.3 |
| O=C(NCc1ccco1)[C@@H]1CCO[C@@H]2CCN(c3ncccn3)C[C@@H]21 | 36.9 |
| Cc1cnn(CC2CN(CC(=O)N(C)Cc3ccccc3)CCO2)c1 (centres undefined) | 13.3 |
| CCOCCCOC(=O)c1ccc2c(c1)[nH]c(=O)n2C | -5.47 |
| Cc1nccn1C1CCCN(C(=O)c2cnn(C)c2C2CC2)C1 (centres undefined) | -3.58 |
| CN1CCN(c2ccc(Br)cc2NC(=O)c2ccco2)CC1 | 46.3 |
| CCc1cnc(N2C[C@@H]3[C@@H](C(=O)N(C)C)CCS(=O)(=O)[C@@H]3C2)nc1 | 36.7 |
| Cc1ccc(CN2CCc3[nH]nc(C(=O)N(C)C)c3C2)s1 | 8.74 |
| Cn1ccc(NC(=O)Cc2ccccc2F)n1 | 57.1 |
| CCN(CC)c1ccc(NS(=O)(=O)c2cncc(F)c2)cn1 | 46.8 |
| CC(C)CCCNC(=O)Nc1ccc(C(N)=O)c(Cl)c1 | -49.5 |
| Fc1cccc(-c2nnn3c2COC(CNCc2cccs2)C3)c1 (centres undefined) | 1.9 |
| Cc1cc(=O)[nH]c(-n2nc(-c3cccs3)cc2N)n1 | 20.9 |
| NC(=O)CC1CCN(C(=O)NCCc2ccc(Cl)s2)CC1 | -17.6 |
| CCC1=N[C@@]2(CC[C@@H]3CN(C(=O)NCc4ccccc4C)C[C@@H]32)C(=O)N1 | 70.7 |
